Data as given in the supplement of paper PMC10849652.
Targets with a hit are over-represented here; the source holds about 7,900 in all. About 0.6% of all pairs of compound and target were hits. Unmarked numbers belong to inactive results.

What was measured:
Assay in all cases: log2 fold change, soluble protein after heating vs DMSO (PISA); higher = thermal stabilisation; K562 cells, 10 uM, 30 min; active = over 0.2 and 3.5 SD of the protein, either way, in both replicates (recomputed)
[1] = compound: C1=CC=C(C=C1)[C@H](COC2=CC3=C(C=C2)NC(=O)N3)NC(=O)C4=CC=CN(C4=O)CC5=CC(=C(C=C5)F)F
In short: (§1)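 K562 cells at 2×10^6 cells/mL were given 10 μM compound for 30 min. Aliquots then went through 3 min of heating across 48°C-58°C, were pooled, and were extracted in PBS with 0.5% NP-40 at 4°C, and the supernatant after 21,000xg for 90 min was quantified by TMTpro 16plex LC-MS/MS with channel sums equalised. Thermal stability relative to control samples, from duplicates, is given as log2 fold change.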

[2] = compound: CC1=C(SC2=C1C(=N[C@H](C3=NN=C(N32)C)CC(=O)N)C4=CC=C(C=C4)Cl)C
In short: as §1

[3] = compound: CC1=C2C(=CC=C1)N=C(N(C2=O)C3=CC=CC=C3C)CN4C=NC5=C(N=CN=C54)N
In short: as §1

[4] = compound: Cc1sc2c(c1C)C(c1ccc(Cl)cc1)=N[C@@H](CC(=O)OC(C)(C)C)c1nnc(C)n1-2
In short: as §1

[5] = compound: c1ccc([C@@H]2C[C@H]2NC2CCNCC2)cc1
In short: as §1

Sequence of UniProt P12956 (P12956 whole entry, looked up): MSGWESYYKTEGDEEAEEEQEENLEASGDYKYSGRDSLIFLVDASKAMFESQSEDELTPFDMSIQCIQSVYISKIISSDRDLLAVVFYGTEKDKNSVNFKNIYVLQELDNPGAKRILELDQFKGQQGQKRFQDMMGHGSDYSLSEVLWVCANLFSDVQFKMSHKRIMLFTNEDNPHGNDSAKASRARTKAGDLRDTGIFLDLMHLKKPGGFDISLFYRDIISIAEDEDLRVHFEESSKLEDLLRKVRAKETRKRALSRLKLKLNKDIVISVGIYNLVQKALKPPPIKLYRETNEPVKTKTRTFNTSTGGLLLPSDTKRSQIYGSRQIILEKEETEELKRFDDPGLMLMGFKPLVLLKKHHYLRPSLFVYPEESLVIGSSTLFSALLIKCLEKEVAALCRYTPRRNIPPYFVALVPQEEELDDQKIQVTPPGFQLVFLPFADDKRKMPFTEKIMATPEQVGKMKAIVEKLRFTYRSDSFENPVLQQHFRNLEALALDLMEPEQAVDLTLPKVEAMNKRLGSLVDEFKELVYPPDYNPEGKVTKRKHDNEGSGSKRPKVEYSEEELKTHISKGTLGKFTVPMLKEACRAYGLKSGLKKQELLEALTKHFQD
Sequence of UniProt Q14139 (Q14139 whole entry, looked up): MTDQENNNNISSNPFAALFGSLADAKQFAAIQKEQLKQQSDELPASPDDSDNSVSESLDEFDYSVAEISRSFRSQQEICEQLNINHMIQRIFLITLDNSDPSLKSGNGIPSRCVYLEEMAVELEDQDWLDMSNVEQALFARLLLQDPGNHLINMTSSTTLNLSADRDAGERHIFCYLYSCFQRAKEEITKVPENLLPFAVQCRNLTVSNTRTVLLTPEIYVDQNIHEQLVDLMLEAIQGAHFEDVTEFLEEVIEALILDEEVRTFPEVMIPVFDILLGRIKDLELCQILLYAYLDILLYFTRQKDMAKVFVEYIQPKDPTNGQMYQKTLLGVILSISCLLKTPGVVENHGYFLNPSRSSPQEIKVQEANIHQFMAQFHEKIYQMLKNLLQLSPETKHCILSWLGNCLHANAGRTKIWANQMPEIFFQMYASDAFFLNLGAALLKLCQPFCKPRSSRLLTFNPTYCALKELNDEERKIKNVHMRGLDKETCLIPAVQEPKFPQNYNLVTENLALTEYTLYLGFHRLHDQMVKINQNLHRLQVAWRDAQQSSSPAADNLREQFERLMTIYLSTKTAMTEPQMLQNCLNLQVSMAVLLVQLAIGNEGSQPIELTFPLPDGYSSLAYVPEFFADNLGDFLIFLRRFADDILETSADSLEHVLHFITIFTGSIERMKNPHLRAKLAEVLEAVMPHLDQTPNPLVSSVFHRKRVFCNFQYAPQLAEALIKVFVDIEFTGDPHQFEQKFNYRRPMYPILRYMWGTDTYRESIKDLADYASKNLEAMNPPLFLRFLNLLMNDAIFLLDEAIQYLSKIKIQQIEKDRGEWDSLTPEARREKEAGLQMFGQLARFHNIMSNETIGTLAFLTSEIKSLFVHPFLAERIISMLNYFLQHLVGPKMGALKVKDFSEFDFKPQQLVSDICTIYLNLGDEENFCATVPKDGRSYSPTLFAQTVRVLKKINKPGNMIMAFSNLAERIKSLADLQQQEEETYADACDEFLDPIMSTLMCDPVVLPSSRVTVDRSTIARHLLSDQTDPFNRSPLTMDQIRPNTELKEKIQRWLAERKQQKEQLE
Sequence of UniProt Q7Z392 (Q7Z392 whole entry, looked up): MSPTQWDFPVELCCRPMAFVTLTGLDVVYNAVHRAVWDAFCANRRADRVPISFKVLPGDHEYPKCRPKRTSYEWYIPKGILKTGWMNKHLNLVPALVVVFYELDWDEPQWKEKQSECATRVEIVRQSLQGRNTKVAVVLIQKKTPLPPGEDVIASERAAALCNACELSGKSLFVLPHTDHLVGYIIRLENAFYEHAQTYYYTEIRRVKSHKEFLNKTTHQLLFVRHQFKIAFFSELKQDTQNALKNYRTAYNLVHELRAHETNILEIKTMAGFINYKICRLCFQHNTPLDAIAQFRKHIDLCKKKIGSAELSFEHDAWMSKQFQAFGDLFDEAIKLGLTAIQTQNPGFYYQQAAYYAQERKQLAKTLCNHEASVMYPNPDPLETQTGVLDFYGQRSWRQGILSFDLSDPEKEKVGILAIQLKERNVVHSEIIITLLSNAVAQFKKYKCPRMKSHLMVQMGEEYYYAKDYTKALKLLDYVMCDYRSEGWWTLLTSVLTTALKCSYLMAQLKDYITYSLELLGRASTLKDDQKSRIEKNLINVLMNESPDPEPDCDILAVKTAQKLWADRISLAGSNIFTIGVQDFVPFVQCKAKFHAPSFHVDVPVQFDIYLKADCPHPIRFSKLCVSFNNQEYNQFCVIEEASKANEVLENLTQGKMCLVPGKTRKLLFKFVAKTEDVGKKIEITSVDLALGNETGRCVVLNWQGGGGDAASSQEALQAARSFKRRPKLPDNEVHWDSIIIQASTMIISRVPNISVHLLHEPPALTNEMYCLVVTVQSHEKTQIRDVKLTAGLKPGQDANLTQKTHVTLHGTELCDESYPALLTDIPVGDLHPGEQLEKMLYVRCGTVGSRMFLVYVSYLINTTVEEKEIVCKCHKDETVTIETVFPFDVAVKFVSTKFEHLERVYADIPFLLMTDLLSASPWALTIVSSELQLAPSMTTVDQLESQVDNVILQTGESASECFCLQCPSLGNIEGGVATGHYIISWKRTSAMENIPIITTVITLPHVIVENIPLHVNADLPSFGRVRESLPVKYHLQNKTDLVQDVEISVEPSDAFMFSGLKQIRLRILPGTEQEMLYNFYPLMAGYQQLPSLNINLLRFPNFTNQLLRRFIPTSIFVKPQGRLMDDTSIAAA
Sequence of UniProt Q9NP79 (Q9NP79 whole entry, looked up): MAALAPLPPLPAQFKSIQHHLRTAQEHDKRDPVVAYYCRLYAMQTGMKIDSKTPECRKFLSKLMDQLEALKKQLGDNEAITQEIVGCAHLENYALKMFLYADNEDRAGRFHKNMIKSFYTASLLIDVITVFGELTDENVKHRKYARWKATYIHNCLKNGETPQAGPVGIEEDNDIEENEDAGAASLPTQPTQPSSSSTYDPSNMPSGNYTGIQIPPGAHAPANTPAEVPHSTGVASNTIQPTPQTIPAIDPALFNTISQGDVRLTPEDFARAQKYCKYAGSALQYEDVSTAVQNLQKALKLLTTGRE
Sequence of UniProt Q5T3F8 (Q5T3F8 whole entry, looked up): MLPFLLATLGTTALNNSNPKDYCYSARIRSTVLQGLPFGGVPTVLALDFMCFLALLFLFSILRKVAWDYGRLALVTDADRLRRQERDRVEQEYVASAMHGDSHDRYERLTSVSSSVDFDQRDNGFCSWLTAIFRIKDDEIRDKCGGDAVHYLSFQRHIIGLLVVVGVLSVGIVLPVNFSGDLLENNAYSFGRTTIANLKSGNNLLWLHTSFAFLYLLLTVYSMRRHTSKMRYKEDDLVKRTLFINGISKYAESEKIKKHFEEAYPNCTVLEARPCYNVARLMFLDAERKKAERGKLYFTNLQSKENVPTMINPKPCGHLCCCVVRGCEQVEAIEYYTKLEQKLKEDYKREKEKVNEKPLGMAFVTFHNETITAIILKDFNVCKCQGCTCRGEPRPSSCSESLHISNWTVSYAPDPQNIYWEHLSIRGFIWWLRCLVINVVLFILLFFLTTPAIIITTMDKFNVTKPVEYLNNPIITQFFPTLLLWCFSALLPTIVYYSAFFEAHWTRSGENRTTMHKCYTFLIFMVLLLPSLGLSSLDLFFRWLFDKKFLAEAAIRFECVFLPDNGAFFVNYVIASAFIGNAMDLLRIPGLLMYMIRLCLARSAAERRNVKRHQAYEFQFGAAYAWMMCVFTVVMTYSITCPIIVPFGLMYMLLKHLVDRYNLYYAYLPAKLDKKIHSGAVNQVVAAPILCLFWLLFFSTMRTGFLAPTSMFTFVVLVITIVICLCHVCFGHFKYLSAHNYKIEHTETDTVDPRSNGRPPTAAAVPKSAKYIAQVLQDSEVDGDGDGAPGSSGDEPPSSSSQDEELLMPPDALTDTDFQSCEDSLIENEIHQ
Sequence of UniProt Q14157 (Q14157 whole entry, looked up): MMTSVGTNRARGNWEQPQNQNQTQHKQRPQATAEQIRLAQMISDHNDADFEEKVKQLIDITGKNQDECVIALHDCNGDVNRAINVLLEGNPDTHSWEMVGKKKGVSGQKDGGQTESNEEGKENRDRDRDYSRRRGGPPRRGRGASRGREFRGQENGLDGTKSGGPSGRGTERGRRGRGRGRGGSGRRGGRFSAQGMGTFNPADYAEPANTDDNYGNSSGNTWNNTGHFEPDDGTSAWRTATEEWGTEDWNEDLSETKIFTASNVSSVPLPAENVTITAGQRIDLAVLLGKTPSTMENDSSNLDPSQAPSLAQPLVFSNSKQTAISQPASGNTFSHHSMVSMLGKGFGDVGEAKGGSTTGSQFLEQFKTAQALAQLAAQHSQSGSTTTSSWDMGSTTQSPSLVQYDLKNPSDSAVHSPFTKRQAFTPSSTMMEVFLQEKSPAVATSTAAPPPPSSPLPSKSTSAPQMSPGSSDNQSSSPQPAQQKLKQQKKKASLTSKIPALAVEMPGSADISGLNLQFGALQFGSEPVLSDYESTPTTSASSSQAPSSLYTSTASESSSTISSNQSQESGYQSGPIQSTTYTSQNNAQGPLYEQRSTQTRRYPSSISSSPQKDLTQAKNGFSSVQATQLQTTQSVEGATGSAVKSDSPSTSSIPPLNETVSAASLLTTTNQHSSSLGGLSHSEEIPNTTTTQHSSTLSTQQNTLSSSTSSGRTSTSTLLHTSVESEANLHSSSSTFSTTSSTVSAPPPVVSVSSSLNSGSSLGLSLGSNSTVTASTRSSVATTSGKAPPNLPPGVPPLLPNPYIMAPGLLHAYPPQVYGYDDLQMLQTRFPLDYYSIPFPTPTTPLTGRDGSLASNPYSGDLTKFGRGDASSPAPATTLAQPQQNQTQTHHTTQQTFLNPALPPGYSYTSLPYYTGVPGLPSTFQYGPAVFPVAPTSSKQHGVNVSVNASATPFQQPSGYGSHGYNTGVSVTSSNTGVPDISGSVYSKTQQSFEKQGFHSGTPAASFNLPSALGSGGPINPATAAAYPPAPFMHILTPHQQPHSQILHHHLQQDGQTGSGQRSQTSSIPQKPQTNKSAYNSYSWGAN

Target | log2 fold change [1] | log2 fold change [2] | log2 fold change [3] | log2 fold change [4] | log2 fold change [5]
VPS37A (UniProt Q8NEZ2) | -0.076 | 0.088 | 0.126 | 0.007 | 0.036
WAPL isoform 3 (UniProt Q7Z5K2) | -0.116 | 0.021 | 0.138 | -0.08 | 0.095
WRB (UniProt O00258) | 0.002 | -0.007 | -0.015 | 0.005 | 0.01
WDR11 (UniProt Q9BZH6) | -0.076 | 0.067 | 0.111 | 0.05 | 0.023
TYW1 (UniProt Q9NV66) | 0.017 | -0.022 | 0.039 | -0.005 | -0.091
XRCC6 (UniProt P12956) | -0.04 | 0.044 | 0.114 | -0.022 | -0.003
UGGT1 (UniProt Q9NYU2) | 0.032 | 0.027 | -0.003 | -0.007 | -0.021
VTA1 (UniProt Q9NP79) | 0.007 | 0.062 | 0.104 | -0.075 | -0.025
UBE4A isoform 2 (UniProt Q14139) | -0.051 | -0.067 | 0.013 | 0.013 | 0.081
VTI1A (UniProt Q96AJ9) | 0.032 | 0.009 | 0.091 | -0.023 | 0.07
TMEM70 (UniProt Q9BUB7) | -0.002 | 0.065 | 0.057 | -0.05 | -0.002
USP9X (UniProt Q93008) | -0.049 | 0.028 | 0.057 | 0.012 | -0.007
WASHC2A (UniProt Q641Q2) | -0.006 | -0.041 | -0.017 | 0.069 | 0.033
TRAPPC11 (UniProt Q7Z392) | 0.004 | 0.117 | 0.077 | -0.031 | 0.027
U2AF1 isoform 2 (UniProt Q01081) | 0.021 | 0.03 | 0.11 | -0.02 | 0.035
TMEM8A (UniProt Q9HCN3) | 0.017 | 0.038 | -0.011 | 0.038 | 0.094
TXNL4B (UniProt Q9NX01) | 0.1 | 0.068 | -0.537 (active) | -0.102 | -0.12
TMEM63B (UniProt Q5T3F8) | 0.059 | -0.005 | -0.099 | -0.036 | -0.04
U2AF2 (UniProt P26368) | -0.004 | 0.057 | 0.045 | 0.044 | 0.005
TPP1 (UniProt O14773) | 0.019 | 0.048 | -0.02 | 0.036 | -0.067
USP24 (UniProt Q9UPU5) | 0.114 | 0.02 | 0.105 | -0.198 | -0.033
TMEM161B (UniProt Q8NDZ6) | -0.076 | 0.13 | 0.018 | 0.092 | 0.08
UBAP2L isoform 5 (UniProt Q14157) | 0.055 | 0.036 | 0 | -0.016 | 0.017
UBLCP1 (UniProt Q8WVY7) | -0.066 | 0.067 | 0.066 | -0.018 | 0.011
